From PubChem BioAssay (EPA / NIEHS)
The source made the active and inactive calls. How the source made its calls: active means hit-call score of the fitted dose curve at least 0.9, where 1 is the maximum; inactive means score below 0.9.

Read-out: TIMP metallopeptidase inhibitor 1 (TIMP1), TIMP1 (gene 7076)
Assay: BSK_hDFCGF_TIMP1: BioMAP Diversity Plus: hDFCGF Assay for TIMP metallopeptidase inhibitor 1 (TIMP1) Biomarker Activity (AID 2283062)
Conditions: primary human foreskin fibroblasts; actives raise or lower the signal
Method: BSK_hDFCGF is a cell-based, multiplexed-readout assay that uses foreskin fibroblast, a human skin primary cell, with measurements taken at 24 hours after chemical dosing in a 96-well plate.BSK_hDFCGF_TIMP1 is an assay component measured in the BSK_hDFCGF assay. It measures TIMP-1 antibody related to regulation of gene expression using ELISA technology.Data from the assay component BSK_hDFCGF_TIMP1 was analyzed into 1 assay endpoint. This assay endpoint, BSK_hDFCGF_TIMP1, was analyzed with bidirectional fitting relative to DMSO as the negative control and baseline of activity. Using a type of binding reporter, gain or loss-of-signal activity can be used to understand changes in the signaling as they relate to the gene TIMP1. Furthermore, this assay endpoint can be referred to as a primary readout, because this assay has produced multiple assay endpoints where this one serves a signaling function. To generalize the intended target to other relatable targets, this assay endpoint is annotated to the protease inhibitor intended target family, where the subfamily is metalloproteinase inhibitor.
The levels of cell surface (or secreted, indicated by the prefix "s") biomarker endpoints were measured by ELISA. Overt cytotoxicity to cells in confluent adherent cultures (all systems other than the BT system) was assessed by measuring total protein levels using sulforhodamine B (SRB) staining in parallel cultures at the time of biomarker measurements, indicated as SRB endpoints. For proliferation assays for adherent cell types, individual cell types are cultured at sub-confluence and relative cell numbers quantified by SRB staining at time points optimized for each system (48 h: 3C and CASM3C systems; 72 h: BT and HDF3CGF systems; 96 h: SAg system). SRB was performed by staining cells with 0.1% SRB after fixation with 10% TCA and reading wells at 560 nm.Viability and proliferation of PBMC (T cells) was quantified by Alamar Blue reduction for the SAg and BT systems. For PBMC viability (referred to as PBMC Cytotoxicity within the assay endpoint names), cells were plated (75,000/well in a 96-well plate) and then chemical samples added for 1 h before addition of activators, SEB and TSST-1 (20 ng/mL final concentration each). Cells were incubated for 90 h. Then, Alamar Blue (20 uL/well) (Invitrogen, Cat DAL1100) was added for 6 h, and the plates were read with a fluorescence microplate reader at 546/580 nm (excitation/emission). For PBMC proliferation, cells were plated and activated as above but incubated for only 16 h prior to addition of Alamar Blue. Plates were read after 6 h.

| SMILES | AC50 | outcome |
| --- | --- | --- |
| CC1CCC(C(C)CS)CC1S (stereo not given) | 6.08 µM (active) | – |
| CCCCC(CC)COC(=O)/C=C\C(=O)OCC(CC)CCCC (stereo not given) | – | inactive |
| CCCCC(CC)COCCC#N (stereo not given) | 20 µM (active) | – |
| Nc1cc([N+](=O)[O-])ccc1Cl | – | inactive |
| O=C1OC2(c3cc(Br)c(O)c(Br)c3Oc3c2cc(Br)c(O)c3Br)c2c(Cl)c(Cl)c(Cl)c(Cl)c21 | 11.5 µM (active) | – |
| Cc1ccc2n[nH]nc2c1 | – | inactive |
| O=P(c1ccccc1)(c1ccccc1)c1ccccc1 | – | inactive |
| c1ccc2c(c1)c1cccc3ccc4cccc2c4c31 | – | inactive |
| O=C(O)c1ccc([N+](=O)[O-])cc1 | – | inactive |
| CC[Si](OC(C)=O)(OC(C)=O)OC(C)=O | – | inactive |
| CC(C)Oc1ccccc1O | – | inactive |
| Cc1ccc(O)c(C(C)(C)C)c1 | 27.6 µM (active) | – |
| CCc1c(C)cc(N)c(CC)c1N | – | inactive |
| CC(=O)Nc1ccccc1O | – | inactive |
| O=C(O)c1cn(-c2ccc(F)cc2)c2cc(N3CCNCC3)c(F)cc2c1=O | – | inactive |
| CCCCCCCCCC=O | – | inactive |
| CC(=O)[C@H]1CC[C@H]2[C@@H]3CC=C4C[C@@H](O)CC[C@]4(C)[C@H]3CC[C@]12C | – | inactive |
| CNC[C@H](O)c1cccc(O)c1 | – | inactive |
| CCn1c2ccccc2c2cc(N)ccc21 | – | inactive |
| CCC(=O)OCc1ccccc1 | – | inactive |

| SMILES | AC50 | outcome |
| --- | --- | --- |
| COc1cc(C=O)ccc1OC(=O)C(C)C | – | inactive |
| COC(=O)c1ccc(C)cc1 | – | inactive |
| O=C=NC1CCC(CC2CCC(N=C=O)CC2)CC1 (stereo not given) | – | inactive |
| CCCCCCCCCCCCCCCCCC(=O)OCC(CC)CCCC (stereo not given) | – | inactive |
| CCCCCCCCC=O | – | inactive |
| CC(=O)OCCC(C)CC(C)(C)C (stereo not given) | – | inactive |
| CC(C)c1ccc(C(C)C)cc1 | – | inactive |
| O=C(O)C[C@H](O)C[C@H](O)/C=C/c1c(C2CC2)nc2ccccc2c1-c1ccc(F)cc1 | – | inactive |
| CN(CCOc1ccc(CC2SC(=O)NC2=O)cc1)c1ccccn1 (stereo not given) | – | inactive |
| CCCCC/C=C/C=C/C=O | 12.7 µM (active) | – |
| Cc1cc(C2(c3cc(C)c(O)cc3C)OS(=O)(=O)c3ccccc32)c(C)cc1O | – | inactive |
| NCCNCCN | – | inactive |
| CC(=O)/C=C/C1=C(C)CCCC1(C)C | – | inactive |
| C[C@H]1C[C@@H]2[C@H]([C@@H](O)C[C@@]3(C)[C@H]2CC[C@]3(O)C(=O)CO)[C@@]2(C)C=CC(=O)C=C12 | – | inactive |
| C=CCOC(=O)CCC1CCCCC1 | – | inactive |
| C=C(C)C(=O)O[C@H]1C[C@@H]2CC[C@@]1(C)C2(C)C | 20 µM (active) | – |
| N#Cc1ccc(CC(=NNC(=O)Nc2ccc(OC(F)(F)F)cc2)c2cccc(C(F)(F)F)c2)cc1 | – | inactive |
| Nc1cc([N+](=O)[O-])ccc1O | – | inactive |
| Cc1ccc(Nc2ccc(O)c3c2C(=O)c2ccccc2C3=O)cc1 | – | inactive |
| CC1COc2ccccc2N1C(=O)C(Cl)Cl (stereo not given) | – | inactive |
